This passage reports growth results from PubChem BioAssay (NCI).

Each structure is given as a SMILES string. The panel holds about 83,000 compounds, 20% with a hit somewhere; the sample as a whole holds those more often.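 Note: values are percent growth. 100 is the growth of untreated cells, values between 100 and 0 indicate rising inhibition; between -100 and 0 indicates cell death.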 A number with no mark means an inactive call. Activity calls are given as the source filed them. How the source made its calls: active means growth percent below 10; inactive means the rest.

Among the test systems are HCT-15 colon; HT29 colon; SNB-75 CNS; SNB-19 CNS; PC-3 prostate; SK-MEL-5 melanoma; UACC-62 melanoma; LOX IMVI melanoma; SK-MEL-28 melanoma; SK-MEL-2 melanoma; SN12C renal; UO-31 renal; TK-10 renal; ACHN renal; A498 renal; CCRF-CEM leukemia; MOLT-4 leukemia; CAKI-1 renal.
Assay in all cases: NCI-60 one-dose screen, 48 h (100 = growth as untreated, 0 = no growth, -100 = all killed)
Common to all, as to details: 10 µM unless noted

For `COc1cccc(/C=C2/C(=O)N(Cc3ccco3)SC2=S)c1OC`, the growth was 97.2% in the test with HCT-15 colon; 90.1% in the test with HT29 colon; 71.8% in the test with SNB-75 CNS; 107% in the test on SNB-19 CNS; 103% in the test on PC-3 prostate; 97.5% with SK-MEL-5 melanoma. Further, the growth with UACC-62 melanoma is 93.8%; in the test with LOX IMVI melanoma, 33.8%; in the test with SK-MEL-28 melanoma, 101%; in the test with SK-MEL-2 melanoma, 93.1%; with SN12C renal it was 97.6%; in the test on UO-31 renal it was 93.4%. Moreover, the growth is 117% in the test with TK-10 renal; 102% with ACHN renal; 102% with A498 renal; 68.3% with CCRF-CEM leukemia; 92.1% in the test on MOLT-4 leukemia.
As to `CCOC(=O)C(CC)n1c(=O)c2cc(OC)c(OC)cc2c2cnc3[nH]ccc3c21` (stereo not given), the growth with HCT-15 colon was 75%; in the test on HT29 colon, 76.9%; in the test with SNB-75 CNS, 45.3%; with SNB-19 CNS it was 90.8%; in the test with PC-3 prostate, 57.1%; in the test on SK-MEL-5 melanoma, 80.9%. The growth is 63.2% with UACC-62 melanoma; 44.8% in the test on LOX IMVI melanoma; 90.7% with SK-MEL-28 melanoma; 103% in the test on SK-MEL-2 melanoma; 64.9% in the test with SN12C renal; 37% in the test with UO-31 renal. For the same compound, the growth is 74.2% in the test on TK-10 renal; 61.8% in the test with ACHN renal; 59% in the test on CAKI-1 renal; -9.97% (active) in the test on A498 renal; 81.1% with CCRF-CEM leukemia; 53.6% in the test with MOLT-4 leukemia.
Turning to `O=C1Nc2ccccc2/C1=C/C(=N/c1nnc(-c2ccc(Cl)cc2)s1)c1ccccc1`, the growth in the test on HCT-15 colon was 3.35% (active); in the test with HT29 colon, -56.3% (active); in the test on SNB-75 CNS it was 76.4%; with SNB-19 CNS, 100%; in the test with PC-3 prostate, 75.7%; in the test on SK-MEL-5 melanoma, 78.3%. The growth was 51.7% in the test with UACC-62 melanoma; -79.3% (active) with LOX IMVI melanoma; 61.2% in the test on SK-MEL-28 melanoma; 97.2% with SK-MEL-2 melanoma; 35.5% in the test with SN12C renal; -69.2% (active) in the test with UO-31 renal. Moreover, the growth in the test on TK-10 renal is -36.4% (active); in the test on ACHN renal, -71.4% (active); in the test with CAKI-1 renal, 15%; in the test on A498 renal, 104%; in the test on CCRF-CEM leukemia, -42.7% (active); in the test on MOLT-4 leukemia, -26.4% (active).
In the case of `O=c1c2cccc3c(Nc4ccccn4)ccc(c32)c2nc3ccccc3n12`, the growth with HCT-15 colon is 59.2%; with HT29 colon, 64.6%; in the test on SNB-75 CNS, 78.6%; in the test on SNB-19 CNS, 89.9%; with PC-3 prostate, 64%; with SK-MEL-5 melanoma it was 51.8%. In addition, the growth in the test on UACC-62 melanoma is 64.3%; in the test on LOX IMVI melanoma, 69.6%; with SK-MEL-28 melanoma it was 101%; with SK-MEL-2 melanoma it was 80.5%; with SN12C renal, 71.7%; in the test with UO-31 renal, 46.6%. The growth with TK-10 renal is 65.8%; in the test with ACHN renal, 76.1%; in the test with CAKI-1 renal, 51.8%; in the test with A498 renal, 92.3%; in the test on CCRF-CEM leukemia, 51.8%; in the test with MOLT-4 leukemia it was 61.8%.
Take `CCCCNc1ccc2c3c1cccc3c(=O)n1c3ccccc3nc21`: the growth with HCT-15 colon was 76.2%; in the test on HT29 colon it was 80.4%; in the test with SNB-75 CNS, 73.4%; in the test on SNB-19 CNS, 101%; with PC-3 prostate, 85.5%; in the test with SK-MEL-5 melanoma it was 75.5%. Moreover, the growth in the test with UACC-62 melanoma was 85.9%; with LOX IMVI melanoma it was 75.9%; in the test on SK-MEL-28 melanoma, 103%; with SN12C renal it was 90.9%; in the test on UO-31 renal, 58.6%; with TK-10 renal, 70.2%. For the same compound, the growth was 81.8% in the test with ACHN renal; 43.2% in the test with CAKI-1 renal; 96.1% in the test with A498 renal; 75% in the test on CCRF-CEM leukemia; 69.4% in the test on MOLT-4 leukemia.
As to `N=S(=O)(NC(=O)c1ccc(Cl)cc1Cl)c1ccc(Br)s1` (stereo not given), the growth is 82.4% in the test with HCT-15 colon; 111% in the test with HT29 colon; 108% in the test on SNB-75 CNS; 85.5% with SNB-19 CNS; 102% in the test with PC-3 prostate; 94.7% with SK-MEL-5 melanoma. In addition, the growth is 112% in the test with UACC-62 melanoma; 98.1% in the test with LOX IMVI melanoma; 111% with SK-MEL-28 melanoma; 116% with SK-MEL-2 melanoma; 94.4% with SN12C renal; 79.4% in the test with UO-31 renal. For the same compound, the growth with TK-10 renal is 98.4%; in the test on ACHN renal it was 95.6%; in the test on A498 renal it was 61.2%; with CCRF-CEM leukemia, 87.2%; in the test with MOLT-4 leukemia it was 98.5%.
Regarding `CCN(CC)CCCC(C)N/C(=C1\C(=O)NC(=O)\C1=C(/NC(C)CCCN(CC)CC)c1cccc(OC)c1)c1cccc(OC)c1` (stereo not given), the growth was 5.33% (active) with HCT-15 colon; -54.8% (active) in the test on HT29 colon; 30.5% in the test with SNB-75 CNS; 23.6% in the test on SNB-19 CNS; -3.13% (active) in the test on PC-3 prostate; -91% (active) in the test with SK-MEL-5 melanoma. The growth in the test on UACC-62 melanoma was -14.7% (active); with LOX IMVI melanoma, -68.5% (active); in the test on SK-MEL-28 melanoma, -83% (active); with SN12C renal, 9.96% (active); in the test on UO-31 renal it was -83.8% (active); in the test with TK-10 renal it was -23.4% (active). The growth was -29% (active) in the test with ACHN renal; 61.4% with CAKI-1 renal; 60.2% in the test with A498 renal; -28.1% (active) in the test with CCRF-CEM leukemia; -10.5% (active) in the test on MOLT-4 leukemia.
With `CNC(=S)N/N=C/CSC/C=N/NC(=S)NC`, the growth was 87.8% in the test on HCT-15 colon; 24.4% with HT29 colon; 88.1% with SNB-75 CNS; 101% in the test on SNB-19 CNS; 57% in the test with PC-3 prostate; 81.1% with SK-MEL-5 melanoma. Moreover, the growth in the test with UACC-62 melanoma is 89.2%; with LOX IMVI melanoma, 84.6%; in the test on SK-MEL-28 melanoma it was 99.3%; with SK-MEL-2 melanoma, 98.7%; in the test on SN12C renal, 104%; with UO-31 renal, 71.7%. The growth in the test on TK-10 renal is 103%; in the test on ACHN renal, 99.6%; in the test on CAKI-1 renal, 98.7%; in the test on A498 renal, 110%; with CCRF-CEM leukemia, 20.4%; with MOLT-4 leukemia, 48.7%.
